Bioassay records from PubChem.
Only some compounds are listed: those with a hit (about 5.7% of all), similar ones and a draw of the others.
ClpP mod = qHTS Assay for Activators of ClpP. ATP-dependent Clp protease proteolytic subunit (Bacillus subtilis (strain 168)), P80244. purified B. subtilis ClpP, FRET peptide cleavage, 20 min. Potency, µM (doses to about 57.5 µM). 340,000 tested, 1.9% active. AID 651965, 2013; active = well fitted falling curve with a large enough effect; inconclusive = small, poorly fitted or top-dose-only effect; inactive = no such curve, though single readings can be large or run the other way; note: the source files actives as falling curves though it sought activators and does not explain the sign; nearly all actives have a fitted effect of over 65% in size
Target sequence (P80244 whole entry, looked up): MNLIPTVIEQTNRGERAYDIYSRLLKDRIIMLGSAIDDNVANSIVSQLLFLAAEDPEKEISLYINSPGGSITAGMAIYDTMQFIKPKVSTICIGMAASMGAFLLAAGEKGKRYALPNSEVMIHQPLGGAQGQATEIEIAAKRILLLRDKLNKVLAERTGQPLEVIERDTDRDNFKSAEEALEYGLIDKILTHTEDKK
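Purified B. subtilis ClpP, 10 microg/mL final in Tris/HCl pH8 with KCl, BSA, glycerol and Tween-20, cleaved an Abz/nitrotyrosine-quenched decapeptide. Fluorescence (ex 320, em 430) was read at 0 and 20 min at room temperature. Delta was normalized to 5.8 microM ADEP and DMSO/no-enzyme controls.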
GLP1R cytotox = cytotoxicity counter-screen for GLP-1 receptor inverse agonists. AID 624418. HEK293 cAMP-luciferase reporter cells, luminescence, 24 h. Potency, µM (doses to about 38.3 µM), actives largely listed as inhibitors. 410,000 tested, 0.13% active;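 note: loss of luciferase light is scored as toxicity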
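Here, cytotoxicity is scored as loss of luminescence. The MLSMR collection was tested on cells seeded in medium containing 10% Nu serum, with a 24 hr compound exposure preceded by 12 hours of culture.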
D3 ag = activates the human D3 dopamine receptor; P35462; D3R DiscoveRx beta-arrestin cells, luminescence, 90 min; max activation, %; 410,000 tested, 0.58% active; in the data active = max activation above about 30%
Target sequence (P35462 whole entry, looked up): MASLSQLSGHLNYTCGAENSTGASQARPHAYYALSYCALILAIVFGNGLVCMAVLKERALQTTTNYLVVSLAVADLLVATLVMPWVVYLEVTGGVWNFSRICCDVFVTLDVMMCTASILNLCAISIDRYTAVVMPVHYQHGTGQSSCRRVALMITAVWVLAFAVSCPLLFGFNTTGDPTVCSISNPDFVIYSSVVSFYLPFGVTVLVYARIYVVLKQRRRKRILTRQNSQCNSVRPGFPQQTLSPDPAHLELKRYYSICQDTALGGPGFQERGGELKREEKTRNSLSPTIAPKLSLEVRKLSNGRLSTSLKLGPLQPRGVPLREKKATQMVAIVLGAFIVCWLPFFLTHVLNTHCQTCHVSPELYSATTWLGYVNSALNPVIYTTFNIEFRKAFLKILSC
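Cells at 1500/well, incubated overnight, then treated with pinned compounds (dopamine as control) for 90 min at 37 degrees C. DiscoveRx reagent added for 30 - 60 minutes at room temperature; luminescence read.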
DRD3 antagonist = antagonists of human D3 dopamine receptor | D3R cells, DiscoveRx beta-arrestin luminescence, antagonist mode; hits give low values | AID 652054 | P35462 | max response, negative = inhibition, % | 360,000 tested, 2.5% active; in the data active = max response below about -50%; inconclusive = no clear call, values can overlap the other calls
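Cells plated overnight at 1500 cells/well, then exposed to library compounds with dopamine controls for 90 minutes at 37 degrees C. DiscoveRx reagent added for 30–60 minutes at room temperature; luminescence read, quantitative HTS format.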
GLP1R ag = GLP-1 receptor (human) agonism; Potency, µM (highest dose often 45.6 µM), hits mostly activators; HEK293 GLP-1R CRE-luciferase, luminescence, 4-6 h; cells express a hypersensitive GLP-1R form; P43220; 380,000 tested, 0.007% active; AID 624172
GLP1R inv ag = inverse agonists of human GLP-1 receptor; P43220; HEK293 GLP-1R CRE-luciferase, luminescence, 24 h; GLP-1R form is constitutively active; Potency, µM (doses to about 38.3 µM), usual class: inhibitors; 410,000 tested, 1.6% active; AID 624417; note: nearly all actives have a fitted effect of over 55% in size
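Readout was luciferase luminescence, measured 12 min after detection reagent at room temperature. Beforehand, GLP-1R reporter HEK293 cells had sat 12 h, then received compounds for 24 hr at 37 deg C.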
Numbers stand for hits; n = inactive; u = inconclusive; x = no result shown. Unless noted, calls come from the whole dose curve; as a rule, active = well fitted curve in the direction sought with a large enough effect; inconclusive = small, poorly fitted or top-dose-only effect, or another doubt; inactive = no such curve, though single readings can be large; an effect the other way counts as inactive or inconclusive.

SMILES	ClpP mod	GLP1R cytotox	D3 ag	DRD3 antagonist	GLP1R ag	GLP1R inv ag
Cc1nc2scc(C)n2c(=O)c1S(=O)(=O)Nc1cccc(C(F)(F)F)c1	u	n	n	x	x	11.2µM
CC(=C/c1ccccc1)/C=N/NC(=O)c1nnn(-c2nonc2N)c1CN1CCC(C)CC1	x	n	n	n	n	4µM
CCCC1OC(c2cc3c(cc2Cl)OCO3)OCC1CC (configuration not stated)	x	n	n	n	n	11µM
Cc1cccc(S(=O)(=O)N[C@@H]2CC[C@@H](CCNS(=O)(=O)c3ccccc3F)O[C@@H]2CO)c1	n	n	n	n	x	n
Cc1cc(/C=N/NC(N)=S)c(C)n1-c1cccc(Cl)c1	x	u	n	n	n	u
O=C(NC1CCCC1)c1c[nH]c2ccc(S(=O)(=O)Nc3cccc(C(F)(F)F)c3)cc2c1=O	n	n	n	x	n	u
Cc1ccc(NC(=O)CSc2nc3ncccc3[nH]2)cc1F	n	n	n	x	x	n
CC(C)C(=O)NCCn1ccc2ccccc21	n	n	n	-53	n	n
CCNC(=S)N/N=C/c1cc(C)ccc1C	n	5.62µM	n	n	n	4.47µM
Cc1ccc(S(=O)(=O)N(C)C[C@@H]2OCc3cnnn3CCCC(=O)N([C@H](C)CO)C[C@H]2C)cc1	n	n	n	n	n	n
COc1ccc(S(=O)(=O)N2CCCCCC2)cc1C(=O)N(C)CC(=O)Nc1ccc(Cl)c(Cl)c1	x	n	n	n	n	10µM
CCOc1ccc(OCC(O)CNC2CCN(Cc3ccccc3)CC2)cc1 (configuration not stated)	n	n	n	u	n	u
CCCCC(=O)Nc1ccccc1CC	x	n	n	-65	n	n
Cc1ccc(CN2CCN(C3CCN(C(=O)c4ccccc4)CC3)C(=O)C2=O)cc1	n	n	n	x	x	n
O=C(CSc1ncccn1)N1CCCc2ccccc21	x	n	n	n	n	n
CCCNC(=O)c1cnc2c(-c3ccc(OCC)c(OCC)c3)c(C)nn2c1-c1ccccc1	n	n	n	x	x	n
Cc1ccc(C)c(CN2C(=O)c3ccccc3S(=O)c3ccc(C(=O)N4CCN(c5ccccc5F)CC4)cc32)c1 (configuration not stated)	n	n	n	x	n	u
COc1cccc(-n2c(=O)c3cc(OC)c(OC)cc3n(CC(=O)Nc3cc(C)[nH]n3)c2=O)c1	28µM	n	n	n	n	n
CCNC(=S)N(CCc1ccccc1C)Cc1cc2cc(OC)c(OC)cc2[nH]c1=O	u	n	n	n	n	n
CC(C)c1nn2c(=O)cc(COC(=O)c3ccc(NC(=O)CCc4ccccc4)cc3)nc2s1	n	n	n	x	x	n
Cc1csc(NC(=O)CCNS(=O)(=O)c2ccc3c(c2)c(=O)n(C)c(=O)n3C)n1	n	n	n	-93	n	n
Cc1cccc(NC(=O)c2cc(S(=O)(=O)c3ccccc3)ccc2Cl)c1	n	n	n	n	n	8.91µM
Cc1cc(C)c2oc(C(=O)Nc3sc4c(c3C(=O)NCc3ccco3)CCC4)cc(=O)c2c1	n	n	n	x	x	n
O=C(C[n+]1ccccc1)c1ccc(O)c(O)c1	n	x	x	x	x	x
N#Cc1c(C(F)(F)F)cc(-c2cccs2)nc1SCc1cccnc1	8.9µM	n	n	u	n	n
SMILES	ClpP mod	GLP1R cytotox	D3 ag	DRD3 antagonist	GLP1R ag	GLP1R inv ag
CN1C[C@@H]2[C@@H]3C(=O)N(C)C(=O)[C@@H]3[C@](C)(C1=O)N2C(=O)c1ccc(C(C)(C)C)cc1	n	u	n	n	n	n
CCN1CCN(S(=O)(=O)c2ccc(Cl)c(C(=O)NC(C)c3ccccc3Cl)c2)CC1 (configuration not stated)	35µM	n	n	u	n	n
COc1ccc2[nH]c(C(=O)O)c(CCC(=O)O)c2c1	20µM	n	n	n	n	n
COc1cccc2cc(C(=O)NCCc3c(C)[nH]c4ccc(Br)cc34)c(=O)oc12	n	n	n	x	n	n
CCc1ccc(S(=O)(=O)/N=C2\C=C(Nc3ccc(C(=O)O)cc3)C(=O)c3ccccc32)cc1	n	u	n	-67.8	n	n
CCOC(=O)C(=CNc1cc(OC)ccc1-n1cccc1)C(=O)OCC	x	u	51	n	n	n
O=C(NC(=S)N1CCc2ccccc21)c1ccccc1	n	4µM	n	n	n	u
CC(C)=CCC[C@](C)(O)C1CC[C@]2(C)C1[C@H](O)CC1[C@@]3(C)CC[C@H](O[C@@H]4O[C@H](CO)[C@@H](O)[C@H](O)[C@H]4O[C@@H]4O[C@H](CO)[C@@H](O)[C@H](O)[C@H]4O)C(C)(C)C3CC[C@]12C (some centres not stated)	n	n	n	-61	n	n
CC(C)=CCC[C@](C)(OC1OC(COC2OCC(O)C(O)C2O)C(O)C(O)C1O)C1CC[C@]2(C)C1C(O)CC1[C@@]3(C)CCC(O[C@@H]4O[C@H](CO)C(O)C(O)C4O[C@@H]4OC(CO)C(O)C(O)C4O)C(C)(C)C3CC[C@]12C (some centres not stated)	n	n	n	n	n	n
Cc1cc(N2CCCCC2)nc2ccc(NC(=O)CCC(=O)NCCC(C)C)cc12	16µM	n	n	n	n	n
CCN(CC)c1sc(S(=O)(=O)c2ccccc2)nc1S(=O)(=O)c1ccc(C)cc1	n	n	n	x	x	u
COc1cccc(NC(=O)Cn2c(=O)ccc3cc(S(=O)(=O)N4CCC(C)CC4)ccc32)c1	n	n	n	x	n	n
CCCNC(=O)CSc1nc(-c2ccc(OC)cc2)cc(C(F)(F)F)n1	3.2µM	n	n	x	x	n
CCn1c(C)c(C2N3CC4(C)CN2CC(C)(C3)C4=O)c2ccccc21 (configuration not stated)	n	n	n	x	x	n
O=C(Nc1ccc(-c2nc3ccccc3o2)cc1)c1ccc2c(c1)OCO2	31.6µM	n	n	n	n	n
COc1ccc(CN2C3CCC2CC(NC(=O)c2cc(OC)c(OC)c(OC)c2)C3)cc1 (configuration not stated)	n	n	n	-66.4	n	n
NC(C(=O)O)C1ON=C(Cl)C1O (configuration not stated)	n	n	n	n	n	n
COc1cccc(/C=N/Nc2ncccc2[N+](=O)[O-])c1OC	x	n	n	u	n	u
O=C(CSc1nnc(-c2ccc(O)cc2)o1)c1ccc(Br)cc1	n	n	n	x	x	8.9µM
COc1ccc(NC(=O)CSc2nc(-c3cccs3)cc(C(F)(F)F)n2)c(OC)c1	n	n	n	x	n	n
